Assay [1] deals with Plasmodium falciparum Sir2 (PF13_0152, Sir2A). The experiment in a line: Plasmodium falciparum Sir2A binding compounds – biochemical, small-molecule microarray, 635 nm fluorescence, primary screen (AID 1098).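 Further: score merges spot fluorescence intensity with its signal-to-noise ratio.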 Particulars: fluorescence 635 nm, higher = more signal.
A short description of assay [2]: probe aDKK1 binding to arrayed compounds – biochemical, biotinylated probe, 635/667 nm fluorescence, primary screen (AID 1099).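 Further: score merges 667nm spot fluorescence with signal to noise across triplicate slides.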 The following applies: small-molecule microarray, higher = more signal.
Assay [3] in a line: probe aCHRDL2 binding to arrayed compounds – biochemical, biotinylated probe, 635/667 nm fluorescence, primary screen (AID 1100). Particulars: small-molecule microarray, higher = more signal.
Assay [4] can be described thus: change in splice reporter luminescence, either direction, cell-based, HEK293, spliceosome inhibition project, primary screen (AID 1101).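 Further: HEK293 cells carrying a splicing-competent luciferase reporter gene; test concentration not given here.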 The following applies: HEK293 splicing luciferase reporter, 24 h, higher = more signal, called active from +8 up or from −8 down. In general terms: In a reporter assay the amount or activity of a reporter protein is the signal.
The target of assay [5] is Fibroblast growth factor 10 (Homo sapiens) (UniProt O15520). The experiment in a line: compounds binding fibroblast growth factor 10 – biochemical, small-molecule microarray, 635 nm fluorescence, primary screen (AID 1102). Particulars: FGF10 binding, fluorescence 635 nm, higher = more signal.
Assay [6] concerns glycogen synthase kinase-3 (GSK3A per assay name; protocol says GSK3B). The experiment in a line: compounds binding glycogen synthase kinase-3 – biochemical, small-molecule microarray, 635 nm fluorescence, GSK3A, primary screen (AID 1103). Further: the record names both GSK3A and GSK3B. Particulars: fluorescence 635 nm, higher = more signal.
Assay [7] has as its target Epidermal growth factor receptor (Homo sapiens) (UniProt P00533). As to the kind of experiment: compounds binding epidermal growth factor receptor – biochemical, small-molecule microarray, 635 nm fluorescence, primary screen (AID 1104).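 Further: score merges 667 nm emission intensity with spot signal to noise over triplicate slides.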 Particulars: EGFR binding, higher = more signal.
For assay [8], the target named is Follistatin-related protein 3 (Homo sapiens) (UniProt O95633). As to the kind of experiment: compounds binding follistatin-related protein 3 – biochemical, small-molecule microarray, 635 nm fluorescence, primary screen (AID 1105).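 Further: score merges emission near 667 nm and signal to noise per printed spot across three slides.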 Particulars: FSTL3 binding, higher = more signal.
Assay [9] has as its target Dickkopf-related protein 1 (Homo sapiens) (UniProt O94907). As to the kind of experiment: small molecules binding DKK1 protein – biochemical, small-molecule microarray, 635 nm fluorescence scan, primary screen (AID 1106).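 Further: score merges emission near 667 nm with signal to noise over three replicate slides.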 The following applies: higher = more signal.
The subject of assay [10] is Inhibin beta A chain (activin A). As to the kind of experiment: small molecules binding activin A – biochemical, small-molecule microarray, 635 nm fluorescence scan, primary screen (AID 1107).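 Further: mouse activin A protein probed at 4.33 µg/mL on printed slides; score merges bound-protein fluorescence near 667 nm with spot signal-to-noise.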 Particulars: INHBA, higher = more signal.
Assay [11] relates to Human papillomavirus type 1a protein E7 (residues 44-93). The experiment in a line: small molecules binding HPV E7 44-93 – biochemical, small-molecule microarray, residues 44-93, 635 nm fluorescence, primary screen (AID 1108).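 Further: E7 fragment applied at 1 µg/mL in TBST for 1 h at 4 C; score combines spot fluorescence with its signal to noise ratio.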 The following applies: fluorescence 635 nm, higher = more signal.
A short description of assay [12]: hepatitis C replication reporter changes, two-sided – Huh7 cells, luciferase reporter, HCV replication inhibitor project, primary screen (AID 1109).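 Further: huh7 hepatoma cells harbouring a luciferase neomycin HCV replicon reporter; luciferase luminescence as measure of HCV replicon replication; test concentration not given here.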 The following applies: Huh7 HCV replicon luciferase reporter, 48 h; higher = more signal.
The target in assay [13] is Left-right determination factor 2 (Homo sapiens) (UniProt O00292). As to the kind of experiment: small molecules binding LEFTY2 protein – biochemical, small-molecule microarray, 635 nm fluorescence scan, primary screen (AID 1110). The following applies: higher = more signal.
Assay [14] addresses Calmodulin-1 (Homo sapiens) (UniProt P0DP23). As to the kind of experiment: small molecules binding calmodulin-1 with EGTA – biochemical, small-molecule microarray, Cy5-labelled CALM1, profiling panel (AID 1111).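 Further: labelled calmodulin applied in Tris saline Tween buffer holding calcium plus EGTA and DTT.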 The following applies: Cy5-CALM1 binding fluorescence, higher = more signal.
Assay [15] has the same target. As to the kind of experiment: small molecules binding Ca-loaded calmodulin-1 – biochemical, small-molecule microarray, Cy5-labelled CALM1, plus calcium, artefact control for SMM control-protein annotation, profiling panel (AID 1112).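 Further: score merges spot fluorescence with signal to noise from triplicate slides.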 Particulars: Cy5-CALM1 binding fluorescence, higher = more signal.
A short description of assay [16]: probe aWnt5a binding to arrayed compounds – biochemical, biotinylated probe, 635/667 nm fluorescence, primary screen (AID 1113).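 Further: score merges 667 nm fluorescence intensity with signal-to-noise per printed feature.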 The following applies: small-molecule microarray, higher = more signal.
Assay [17] can be described thus: probe aShh binding to arrayed compounds – biochemical, biotinylated probe, 635/667 nm fluorescence, primary screen (AID 1114).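 Further: probe is biotin-labelled aShh protein from a stem cell growth factor screen; measures binding of labelled protein to compounds printed on the slide; score merges feature fluorescence at 667 nm with signal-to-noise.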 The following applies: small-molecule microarray, higher = more signal.
Assay [18] can be described thus: probe aNog binding to arrayed compounds – biochemical, biotinylated probe, 635/667 nm fluorescence, primary screen (AID 1115).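 Further: probe is biotinylated aNog protein used at 0.15 µg/mL for 1 h at 4 C; z-score combines 667 nm fluorescence of each spot with its signal to noise.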 Particulars: small-molecule microarray, higher = more signal.
Assay [19] has as its target Torsin-1A-interacting protein 1 (Homo sapiens) (UniProt Q5JTV8). As to the kind of experiment: compound microarray binding of lysate hLAP1 – cell lysate, small-molecule microarray, COS7 lysate, 635/667 nm fluorescence, primary screen (AID 1116). Particulars: 635 nm fluorescence, higher = more signal.
Assay [20] has as its target Alpha-bungarotoxin (Bungarus multicinctus) (UniProt P60615). As to the kind of experiment: compounds binding labelled alpha-BTX control protein – biochemical, small-molecule microarray, Alexa647 label, 635/667 nm fluorescence, artefact control for SMM control protein annotation, profiling panel (AID 1117). Particulars: alpha-BTX-A647 binding fluorescence, higher = more signal.

Activity calls are given as the source filed them.

Sequence of Follistatin-related protein 3 (Homo sapiens) (O95633 whole entry, looked up): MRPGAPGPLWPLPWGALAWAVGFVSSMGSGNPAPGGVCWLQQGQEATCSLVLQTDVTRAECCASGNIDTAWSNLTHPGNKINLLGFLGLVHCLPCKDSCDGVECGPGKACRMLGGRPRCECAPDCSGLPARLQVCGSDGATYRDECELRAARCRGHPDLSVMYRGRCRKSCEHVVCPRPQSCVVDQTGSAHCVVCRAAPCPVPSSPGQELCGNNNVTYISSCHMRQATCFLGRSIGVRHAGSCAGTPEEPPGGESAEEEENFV
Sequence of Torsin-1A-interacting protein 1 (Homo sapiens) (Q5JTV8 whole entry, looked up): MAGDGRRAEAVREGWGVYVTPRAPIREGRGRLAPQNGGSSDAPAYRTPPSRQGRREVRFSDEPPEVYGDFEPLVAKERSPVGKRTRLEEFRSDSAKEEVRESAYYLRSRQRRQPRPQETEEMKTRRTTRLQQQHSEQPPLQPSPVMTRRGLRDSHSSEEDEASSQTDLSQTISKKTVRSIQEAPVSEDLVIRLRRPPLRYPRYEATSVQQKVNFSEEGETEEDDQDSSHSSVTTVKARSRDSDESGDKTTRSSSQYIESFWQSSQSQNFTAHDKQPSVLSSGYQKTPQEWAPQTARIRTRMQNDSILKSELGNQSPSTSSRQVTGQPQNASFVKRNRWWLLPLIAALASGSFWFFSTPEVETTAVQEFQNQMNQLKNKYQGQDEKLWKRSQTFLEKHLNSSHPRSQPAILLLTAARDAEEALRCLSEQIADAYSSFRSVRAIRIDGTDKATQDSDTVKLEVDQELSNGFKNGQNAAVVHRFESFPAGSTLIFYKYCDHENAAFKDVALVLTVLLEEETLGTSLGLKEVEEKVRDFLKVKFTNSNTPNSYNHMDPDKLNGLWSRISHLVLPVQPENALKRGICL
Sequence of Fibroblast growth factor 10 (Homo sapiens) (O15520 whole entry, looked up): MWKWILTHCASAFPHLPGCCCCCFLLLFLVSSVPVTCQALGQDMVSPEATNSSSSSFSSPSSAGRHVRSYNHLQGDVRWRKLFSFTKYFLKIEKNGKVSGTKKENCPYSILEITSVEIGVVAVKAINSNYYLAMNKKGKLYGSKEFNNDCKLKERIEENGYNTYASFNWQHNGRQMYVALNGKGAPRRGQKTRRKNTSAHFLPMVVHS
Sequence of Epidermal growth factor receptor (Homo sapiens) (P00533 whole entry, looked up): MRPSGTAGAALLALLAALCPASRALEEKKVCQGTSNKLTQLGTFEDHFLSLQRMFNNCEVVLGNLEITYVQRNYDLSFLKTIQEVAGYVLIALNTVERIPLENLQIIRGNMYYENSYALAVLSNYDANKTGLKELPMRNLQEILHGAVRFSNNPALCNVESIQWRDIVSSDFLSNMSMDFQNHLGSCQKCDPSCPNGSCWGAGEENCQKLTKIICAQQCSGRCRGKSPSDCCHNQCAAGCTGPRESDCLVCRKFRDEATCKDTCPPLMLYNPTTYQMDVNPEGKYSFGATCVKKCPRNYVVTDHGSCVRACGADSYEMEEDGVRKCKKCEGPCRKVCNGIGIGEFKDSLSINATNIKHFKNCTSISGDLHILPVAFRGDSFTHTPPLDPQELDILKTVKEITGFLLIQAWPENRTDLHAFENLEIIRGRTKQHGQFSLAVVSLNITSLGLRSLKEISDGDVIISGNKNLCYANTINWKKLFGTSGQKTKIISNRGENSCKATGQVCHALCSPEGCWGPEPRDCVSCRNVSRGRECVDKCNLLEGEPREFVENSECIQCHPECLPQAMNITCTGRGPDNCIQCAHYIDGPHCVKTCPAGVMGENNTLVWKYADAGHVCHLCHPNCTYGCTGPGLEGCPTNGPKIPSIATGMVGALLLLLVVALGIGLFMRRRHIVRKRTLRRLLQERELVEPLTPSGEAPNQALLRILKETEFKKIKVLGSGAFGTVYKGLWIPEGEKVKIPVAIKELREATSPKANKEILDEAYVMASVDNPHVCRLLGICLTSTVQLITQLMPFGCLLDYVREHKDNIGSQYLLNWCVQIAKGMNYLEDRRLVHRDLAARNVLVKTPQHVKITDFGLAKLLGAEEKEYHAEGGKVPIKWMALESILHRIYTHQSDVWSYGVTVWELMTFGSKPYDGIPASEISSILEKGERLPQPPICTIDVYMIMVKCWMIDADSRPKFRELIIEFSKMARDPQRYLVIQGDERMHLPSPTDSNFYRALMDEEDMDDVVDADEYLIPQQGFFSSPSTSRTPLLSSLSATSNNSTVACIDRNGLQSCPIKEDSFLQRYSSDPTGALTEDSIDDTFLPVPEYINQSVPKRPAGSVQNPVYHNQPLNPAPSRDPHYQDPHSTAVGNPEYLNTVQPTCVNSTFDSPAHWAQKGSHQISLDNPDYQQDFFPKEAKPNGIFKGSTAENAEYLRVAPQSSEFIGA
Sequence of Left-right determination factor 2 (Homo sapiens) (O00292 whole entry, looked up): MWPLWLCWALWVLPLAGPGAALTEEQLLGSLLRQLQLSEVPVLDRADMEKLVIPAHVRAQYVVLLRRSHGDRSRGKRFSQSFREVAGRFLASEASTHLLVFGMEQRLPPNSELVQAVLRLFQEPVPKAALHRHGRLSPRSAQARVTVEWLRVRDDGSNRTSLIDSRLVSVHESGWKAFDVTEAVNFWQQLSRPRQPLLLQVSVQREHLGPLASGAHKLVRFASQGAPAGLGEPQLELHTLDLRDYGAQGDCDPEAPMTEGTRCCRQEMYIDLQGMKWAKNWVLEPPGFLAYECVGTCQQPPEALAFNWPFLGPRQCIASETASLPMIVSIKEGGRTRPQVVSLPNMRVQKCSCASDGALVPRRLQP
Sequence of Dickkopf-related protein 1 (Homo sapiens) (O94907 whole entry, looked up): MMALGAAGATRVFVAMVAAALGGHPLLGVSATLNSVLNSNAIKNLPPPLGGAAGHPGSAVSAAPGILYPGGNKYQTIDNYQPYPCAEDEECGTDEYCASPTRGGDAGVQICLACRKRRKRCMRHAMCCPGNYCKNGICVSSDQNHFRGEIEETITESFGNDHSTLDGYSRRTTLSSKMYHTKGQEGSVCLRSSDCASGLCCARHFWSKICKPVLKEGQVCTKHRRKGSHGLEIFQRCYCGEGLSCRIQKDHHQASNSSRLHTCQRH
Sequence of Alpha-bungarotoxin (Bungarus multicinctus) (P60615 whole entry, looked up): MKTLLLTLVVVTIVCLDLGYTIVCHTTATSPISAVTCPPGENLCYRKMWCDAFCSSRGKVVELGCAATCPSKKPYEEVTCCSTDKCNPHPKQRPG

For `CN(C)C(=O)[C@]1(CCS(=O)(=O)c2ccccc2)N=C(c2ccc(OCCCO)cc2)O[C@@H]1c1ccccc1`, the composite z-score in assay [1] was 1.45; in [2] it was 0.483; in assay [3], 0.515; in assay [5], 1.48; in assay [6], 1.26; in assay [7], -0.0269. Also, the composite z-score in assay [8] was 0.552; in assay [9], -0.323; in assay [10], 0.82; in [11], 1.44; in assay [13] it was 0.389; in assay [14], 1.72. Moreover, the composite z-score in assay [15] is 0.513; in [16], -0.034; in assay [17] it was 0.582; in [18], -0.565; in assay [19] it was 1; in assay [20] it was 0.915. Also, the z-score in assay [4] was -0.621 (inactive); in assay [12], -2.25.
`COc1ccc(C(=O)Nc2cccc(CN3C(=O)[C@@]4(O[C@@H](CC(=O)N(CCO)Cc5ccccc5)[C@H]([Si](C)(C)c5ccc(OC)cc5)[C@H]4C)c4ccccc43)c2)cc1`: the composite z-score in assay [1] is 1.4; in [2], -0.566; in assay [3], -0.0709; in assay [5], -0.0511; in assay [6], 0.196; in assay [7] it was 0.0627. The composite z-score came to 0.823 in [8]; 0.26 in assay [9]; 0.636 in [10]; 1.18 in assay [11]; 0.344 in [13]; 0.822 in [14]. Also, the composite z-score was -0.0254 in assay [15]; -0.187 in [16]; -0.206 in assay [17]; -0.38 in assay [18]; 1.12 in assay [19]; 0.681 in assay [20]. Also, the z-score in assay [4] is -2.23 (inactive); in assay [12], -3.89.
Regarding `CN(C)CCCNC(=O)[C@@H]1c2ccccc2C(=O)N(C2CCCCC2)[C@H]1c1ccc(CO)cc1`, the composite z-score in [1] worked out at 1.37; in [2], 0.229; in assay [3], 0.11; in assay [5], 1.43; in assay [6], 1.32; in assay [7], 0.758. Also, the composite z-score in [8] turned out to be 1.53; in assay [9], 1.15; in [10], 0.106; in assay [11] it was 1.44; in assay [13], 1.17; in assay [14], 1.41. Also, the composite z-score was -0.179 in assay [15]; -0.0459 in [16]; 0.191 in assay [17]; -0.312 in [18]; 0.87 in assay [19]; 0.233 in assay [20]. Moreover, the results for the z-score in assay [4] and in assay [12] were 1.39 (inactive) and -2.43, respectively.
On to `CC(C)C[C@@H]1NC(=O)[C@H]2C[C@@H](C(=O)NCCCCCN)[C@@H](c3cccc(OCCO)c3)N2C1=O`, for which the composite z-score in [1] was 0.481; in [2], 0.206; in [3], 0.235; in [5], -0.361; in assay [6], -0.389; in assay [7], 0.125. Further, the composite z-score is -0.348 in [8]; 0.183 in assay [9]; -0.762 in assay [10]; -1.01 in assay [11]; -0.0189 in assay [13]; 0.331 in assay [14]. Further, the composite z-score was 0.422 in assay [15]; -0.103 in assay [16]; -0.138 in assay [17]; -0.157 in assay [18]; 2.08 in assay [19]; 1.03 in assay [20]. Also, the z-score in assay [4] was -1.76 (inactive); in assay [12] it was 0.335.
In the case of `O=C1O[C@H](c2ccccc2)[C@H](c2ccccc2)N2[C@H]1[C@@H](C(=O)Nc1nc3ccccc3s1)[C@]1(C(=O)Nc3ccc(C#CC4=CCCCC4)cc31)[C@H]2c1ccc(O)cc1`, the composite z-score in assay [1] is 1.52; in [2] it was -0.0399; in assay [3] it was 0.115; in [5], 0.588; in assay [6] it was 1.22; in assay [7] it was 0.308. The composite z-score in [8] came out at 0.842; in assay [9], 0.188; in assay [10], 0.533; in assay [11] it was 1.38; in assay [13], 0.0561; in [14], 1.18. The composite z-score is 0.366 in assay [15]; -0.0203 in assay [16]; 0.0465 in [17]; 0.178 in [18]; 1.17 in assay [19]; 1.4 in assay [20]. Moreover, the z-score was -1.31 (inactive) in assay [4] and -0.832 in [12].

These data come from PubChem BioAssay.
